Active and inactive are the calls of the source.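 How the source made its calls, unless noted: active means inhibition above 20% together with a positive visual image hit; inconclusive means visual image hit but inhibition not above 20%; inactive means no visual image hit.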
How the values were obtained:
[1] = inhibitors of TNFa-induced NFkB p65 translocation, primary screen, imaging, HUVEC, MLSMR starter and 10KST1 sets (AID 438); conditions: HUVEC TNFa-induced p65 nuclear translocation; cell count: measured here: nuclei count (cytotoxicity indicator), at 2.08 µM; inhibition: at 2 µM, stronger effect = higher value, 0% TNFa-plus-vehicle, 100% no-TNFa wells;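 further: compound added about 3h40 before a 20 min TNFalpha stimulation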;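 on inhibition: signal is the nuclear over cytoplasmic p65 intensity ratio per well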
[2] = reduction of polyQ htt aggregates in cells – imaging, exon1htt(103Q)mCFP cells, high-content imaging, primary screen (AID 483;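 active means visual image review flags a hit and inhibition of aggregation exceeds 20%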;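 further: compound exposure lasted 3 days before fixation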;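 on nuclei count: percent of the per-plate median nuclei count of sample wells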); conditions: exon1htt(103Q)mCFP cell line, aggregate imaging, at 2 µM; inhibition of aggregation: stronger effect = higher value; nuclei count: measured here: cell count, toxicity
[3] = endothelial E-selectin expression blockers – imaging, HUVEC, immunofluorescence, MLSMR starter and 10KST1 sets, primary screen (AID 487;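 active means visually confirmed hit in the image check and inhibition above 20%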;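 on inhibition: signal is fraction of cell area covered by stained E-selectin grains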;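 on nuclei count: 100% = median nuclei count of all wells on the same plate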); conditions: HUVEC TNFalpha-induced E-selectin immunofluorescence imaging, at 2 µM; inhibition: stronger effect = higher value; nuclei count: measured here: cell number, toxicity
[4] = target: Voltage-gated potassium channel subunit beta-2 (Rattus norvegicus) (UniProt P62483); experiment: inhibitors of rat Kvbeta2 reductase activity – biochemical, NADPH fluorescence, primary screen (AID 622;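 active means fluorescence slope higher than the sample average by over 3 SD, cut at about -0.22 in these data, passing the limit was not always enough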;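 further: slope of raw intensity against log time taken from 70 to 1610 s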); conditions: recombinant KvBeta, 4-cyanobenzaldehyde reduction, at 10 µM, stronger effect = higher value
[5] = target: Voltage-gated potassium channel subunit beta-2 (Rattus norvegicus) (UniProt P62483); experiment: enhancers of rat Kvbeta2 NADPH turnover – biochemical, NADPH fluorescence, primary screen (AID 623;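 active means NADPH fluorescence slope more negative than the mean of all samples by about 3 SD, 99.7% confidence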;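 further: fluorescence intensity change per second fitted from 20 to 320 s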); conditions: Recombinant KvBeta, NADPH fluorescence decrease slope, 10 min; at 10 µM; stronger effect = lower value
[6] = target: Alpha-2C adrenergic receptor (Homo sapiens) (UniProt P18825); experiment: compounds altering alpha2C-coupled GIRK flux – cell-based, HEK293 alpha2C/GIRK1/2, thallium flux, primary screen (AID 624;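 active means fluorescence slope after compound addition differing from the mean of all screened samples at 99.7% confidence, in either direction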;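 further: slope of fluorescence ratio to pre-addition baseline per second over 15 to 24 s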); conditions: thallium flux BTC fluorescence, at 10 µM, actives lie on both sides
[7] = blockers of RIG-like receptor reporter activation – cell-based, Sendai virus stimulus, luciferase, 10K MLSCN set, TLR/RLR signaling modifier project, primary screen (AID 602276;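 active means inhibition at or above 50% at 10 µM; inactive means inhibition below 50%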;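 further: firefly luciferase from ISG56 promoter only with Renilla not read in this screen; 0% = Sendai virus plus DMSO and 100% = medium plus DMSO without virus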); conditions: HEK293 RL24 IRF3 luciferase reporter, at 10 µM, stronger effect = higher value
[8] = TLR3 IRF3 reporter activation blockers – cell-based, poly I:C stimulus, luciferase, 10K MLSCN set, primary screen (AID 602277;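 active means inhibition of the reporter signal at or above 50%; inactive means inhibition below 50%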); conditions: HEK293-TLR3 RL24 IRF3 luciferase reporter, at 10 µM, stronger effect = higher value

Sequence of Alpha-2C adrenergic receptor (Homo sapiens) (P18825 whole entry, looked up): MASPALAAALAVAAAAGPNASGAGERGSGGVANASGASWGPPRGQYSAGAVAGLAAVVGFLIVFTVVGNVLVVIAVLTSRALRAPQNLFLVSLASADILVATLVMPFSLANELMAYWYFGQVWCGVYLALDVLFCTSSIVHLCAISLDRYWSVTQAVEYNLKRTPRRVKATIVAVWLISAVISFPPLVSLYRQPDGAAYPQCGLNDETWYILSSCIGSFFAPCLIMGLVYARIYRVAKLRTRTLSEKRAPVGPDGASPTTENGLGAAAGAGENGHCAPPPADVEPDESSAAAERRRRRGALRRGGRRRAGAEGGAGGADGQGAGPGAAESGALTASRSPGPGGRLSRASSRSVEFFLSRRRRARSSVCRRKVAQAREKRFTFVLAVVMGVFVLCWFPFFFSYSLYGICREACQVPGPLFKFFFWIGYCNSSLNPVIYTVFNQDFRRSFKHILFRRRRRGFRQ
Sequence of Voltage-gated potassium channel subunit beta-2 (Rattus norvegicus) (P62483 whole entry, looked up): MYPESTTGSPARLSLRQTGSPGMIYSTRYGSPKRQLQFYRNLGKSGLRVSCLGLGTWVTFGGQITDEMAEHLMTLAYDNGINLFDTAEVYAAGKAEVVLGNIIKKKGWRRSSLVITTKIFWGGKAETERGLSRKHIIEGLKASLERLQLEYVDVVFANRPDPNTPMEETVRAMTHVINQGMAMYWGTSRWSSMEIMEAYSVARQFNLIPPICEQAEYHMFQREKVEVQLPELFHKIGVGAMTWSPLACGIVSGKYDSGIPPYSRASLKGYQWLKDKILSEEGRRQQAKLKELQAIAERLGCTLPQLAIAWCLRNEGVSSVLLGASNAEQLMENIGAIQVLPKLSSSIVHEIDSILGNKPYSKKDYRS

SMILES | cell count [1] | inhibition [1] | inhibition of aggregation [2] | nuclei count [2] | inhibition [3] | nuclei count [3] | fluorescence slope [4] | NADPH fluorescence slope [5] | slope [6] | inhibition [7] | inhibition [8]
Cc1cc(NC(=O)CSc2nc3ccccc3n2CC(=O)N2CCCCC2)no1 | 722 | -2% (inactive) | -15% (inactive) | 108% | -70.8% (inactive) | 119% | -0.475 (inactive) | -4.9e-05 (inactive) | 0.00628 (inactive) | 14.5% (inactive) | 29.1% (inactive)
COc1ccc(CN(Cc2cc3cc4c(cc3[nH]c2=O)OCO4)C(=O)NC2CCCCC2)cc1 | 337 | 7.6% (inactive) | 38.7% (inactive) | 73.1% | -75.9% (inactive) | 99.3% | -0.368 (inactive) | -5.1e-05 (inactive) | 0.0053 (inactive) | 5.31% (inactive) | -1.61% (inactive)
O=C(NCCC1=CCCCC1)c1cc2c(s1)CS(=O)(=O)C2 | 610 | 6% (inactive) | -19.3% (inactive) | 102% | 31% (inactive) | 94.9% | -0.433 (inactive) | -0.000138 (inactive) | 0.00559 (inactive) | -7.34% (inactive) | -9.88% (inactive)
CCOc1ccc2nc(NC(=O)CSc3nnnn3C3CCCCC3)sc2c1 | 401 | 1.7% (inactive) | -8% (inactive) | 108% | -74.4% (inactive) | 92.8% | -0.393 (inactive) | -3.7e-05 (inactive) | 0.00315 (inactive) | -4.95% (inactive) | -46.7% (inactive)
CC(=O)c1ccc(OCC(O)CN2CCN(CCO)CC2)cc1 (stereo unspecified) | 605 | -6.1% (inactive) | -14.2% (inactive) | 104% | -19.7% (inactive) | 113% | -0.549 (inactive) | -2.9e-05 (inactive) | 0.00738 (inactive) | 13.3% (inactive) | 40.3% (inactive)
CCOc1cc(-c2nc(-c3ccccc3OC)no2)cc(OCC)c1OCC | 575 | 7.7% (inactive) | 0.8% (inactive) | 98.3% | -68.3% (inactive) | 109% | -0.605 (inactive) | -4.7e-05 (inactive) | 0.00447 (inactive) | 11.5% (inactive) | 12.6% (inactive)
c1ccc(CN2CCN(CCCNc3ccc4nnc(-c5ccccc5)n4n3)CC2)cc1 | 485 | -5.5% (inactive) | 13.8% (inactive) | 10.8% | -67.5% (inactive) | 102% | -0.63 (inactive) | -1.7e-05 (inactive) | 0.00645 (inactive) | -3.46% (inactive) | -17.8% (inactive)
CCCCC(=O)Nc1ccc(NC(=O)C2CC2)nc1 | 558 | 19.2% (inactive) | 16% (inactive) | 67.6% | 22.7% (inactive) | 94.2% | -0.474 (inactive) | -6e-05 (inactive) | 0.00505 (inactive) | 3.06% (inactive) | -2.76% (inactive)
Cc1ccc(C(C)n2cc(C(=O)NCCN3CCN(C)CC3)nn2)cc1 (stereo unspecified) | 429 | 12.1% (inactive) | -6.7% (inactive) | 117% | -7.3% (inactive) | 119% | -0.575 (inactive) | -1.3e-05 (inactive) | 0.00588 (inactive) | 3.51% (inactive) | 7.62% (inactive)
S=c1[nH]ncn1-c1ccccn1 | 681 | -11% (inactive) | -25.8% (inactive) | 114% | -40.7% (inactive) | 109% | -0.41 (inactive) | -3.7e-05 (inactive) | 0.00408 (inactive) | 1.29% (inactive) | 8.61% (inactive)
O=C(Nc1ncnc2sc3c(c12)CCC3)c1ccco1 | 289 | -1.6% (inactive) | 0.8% (inactive) | 75.8% | -12.5% (inactive) | 118% | -0.327 (inactive) | -4.2e-05 (inactive) | 0.00564 (inactive) | -7.87% (inactive) | -0.691% (inactive)
CC(C)CCNC(=O)C(c1cccs1)N(CC1CCCO1)C(=O)Cn1nnc2ccccc21 (stereo unspecified) | 642 | 8.8% (inactive) | 3.2% (inactive) | 85.4% | -132% (inactive) | 97.1% | -0.451 (inactive) | -5.1e-05 (inactive) | 0.00299 (inactive) | 10.3% (inactive) | 35.6% (inactive)
Cc1cc(C)nc(NC(=O)c2c(-c3c(Cl)cccc3Cl)noc2C)n1 | 648 | 2% (inactive) | 3.9% (inactive) | 95.5% | -7.8% (inactive) | 109% | -0.435 (inactive) | 7.7e-06 (inactive) | 0.00547 (inactive) | -2.48% (inactive) | 7.12% (inactive)
Cc1nc2cc(-n3ccc(=O)cc3)ccc2n1-c1ccccc1 | 352 | -2.1% (inactive) | 1.3% (inactive) | 98.4% | -286% (inactive) | 113% | -0.407 (inactive) | -3.5e-05 (inactive) | 0.00591 (inactive) | 19.8% (inactive) | 99% (active)
CCOC(=O)C(NCc1ccccc1OC)(NC(C)=O)C(F)(F)F (stereo unspecified) | 279 | -1.5% (inactive) | 14.4% (inactive) | 97.8% | -72.8% (inactive) | 125% | -0.616 (inactive) | -5.3e-06 (inactive) | 0.00702 (inactive) | 5.22% (inactive) | 4.4% (inactive)
COc1ccccc1CNC(=O)C1CCCN(S(=O)(=O)c2cnc[nH]2)C1 (stereo unspecified) | 443 | 49.5% (active) | 27.9% (inactive) | 87.1% | -59.5% (inactive) | 103% | -0.558 (inactive) | 7.1e-07 (inactive) | 0.00747 (inactive) | -5.95% (inactive) | 0.0501% (inactive)
COCCCNC(=O)C1CCN(C(=O)Nc2ccc(Cl)cc2)CC1 | 577 | 5% (inactive) | 18.9% (inactive) | 96.2% | 33.6% (inactive) | 82.1% | -0.457 (inactive) | 1.1e-05 (inactive) | 0.00588 (inactive) | 11.2% (inactive) | 34.3% (inactive)
CCC(CC)C(=O)NCCc1cc2ccc(C)cc2[nH]c1=O | 643 | 0.5% (inactive) | 3% (inactive) | 117% | -15.4% (inactive) | 111% | -0.556 (inactive) | -3.5e-05 (inactive) | 0.00557 (inactive) | 14.3% (inactive) | 26.1% (inactive)
COCCn1c(C23CC4CC(CC(C4)C2)C3)n[nH]c1=S | 866 | 3.6% (inactive) | -13.1% (inactive) | 106% | -91.1% (inactive) | 129% | -0.44 (inactive) | -2.3e-05 (inactive) | 0.00347 (inactive) | 14.6% (inactive) | 42.9% (inactive)
Cc1cccc(N2CCN(C(=O)CCn3c(=S)[nH]c4cc5c(cc4c3=O)OCO5)CC2C)c1 (stereo unspecified) | 488 | 3% (inactive) | -4.6% (inactive) | 112% | -1.8% (inactive) | 97.2% | -0.614 (inactive) | -2.6e-05 (inactive) | 0.00669 (inactive) | 9.48% (inactive) | 38.2% (inactive)
Cc1ccc(-n2nnnc2SCC(=O)c2cc(C)n(CC3CCCO3)c2C)cc1 (stereo unspecified) | 452 | 6.3% (inactive) | -11.9% (inactive) | 102% | -52.2% (inactive) | 121% | -0.437 (inactive) | 3.2e-05 (inactive) | 0.00567 (inactive) | 15.1% (inactive) | -0.555% (inactive)
Cc1ccccc1OCCCN1C(=O)C(=O)c2cccc(C)c21 | 833 | 3.7% (inactive) | 5% (inactive) | 108% | -81.4% (inactive) | 113% | -0.575 (inactive) | -5e-05 (inactive) | 0.00604 (inactive) | 5.45% (inactive) | -4.08% (inactive)
COc1ccc(S(=O)(=O)N2CCN(Cc3ccc(Cl)cc3)CC2)cc1 | 554 | -5.4% (inactive) | 24.4% (inactive) | 61.1% | -97.9% (inactive) | 148% | -0.458 (inactive) | -9.2e-06 (inactive) | 0.00502 (inactive) | 0.485% (inactive) | -1.64% (inactive)
CC(C)[C@H](NC(=O)NC1CCCC1)C(=O)O | 252 | 2.5% (inactive) | 7.6% (inactive) | 87.5% | 3.3% (inactive) | 91.7% | -0.462 (inactive) | 2e-05 (inactive) | 0.0056 (inactive) | 5.42% (inactive) | 16.1% (inactive)
COC(=O)C(CC(C)C)NC(=O)CSc1nc(-c2ccccc2)c(C#N)c(=O)[nH]1 (stereo unspecified) | 467 | -10.9% (inactive) | -13% (inactive) | 64.5% | -3.8% (inactive) | 81.7% | -0.402 (inactive) | -0.000101 (inactive) | 0.0059 (inactive) | 15.4% (inactive) | 28.8% (inactive)
CCOc1ncccc1C(=O)OCC(=O)N1CC(=O)Nc2ccccc21 | 371 | 2.2% (inactive) | -21.8% (inactive) | 102% | -9.8% (inactive) | 111% | -0.486 (inactive) | 3.8e-06 (inactive) | 0.00558 (inactive) | 7.28% (inactive) | 22.7% (inactive)

— PubChem BioAssay
